Laboratory results: the supplement of paper PMC6555819

What was measured:
Test in all cases: PBM binding z-score (relative to random genomic background probes); higher = stronger binding; sequences stand for … in GC…GCGATTGACAGCGTAGAATGAAGG
[1] = system: FXR:RXRa (NR concentration 270 nM, RXRa partner concentration 90 nM)
How it was run: (§1)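 Binding z-scores were set against random background probes. The data came from custom Agilent 4×180K protein-binding microarrays carrying double-stranded probes with 34-nt variable regions, incubated 1 h with ligand-free nuclear receptor dimers. Partner-specific antibodies detected binding, and scanned fluorescence was regression-normalized.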

[2] = system: LXRa:RXRa (NR concentration 270 nM, RXRa partner concentration 90 nM)
How it was run: as §1

[3] = system: LXRa homodimer (NR concentration 270 nM)
How it was run: as §1

[4] = system: LXRb:RXRa (NR concentration 270 nM, RXRa partner concentration 90 nM)
How it was run: as §1

[5] = system: LXRb homodimer (NR concentration 270 nM)
How it was run: as §1

[6] = system: PPARa:RXRa (NR concentration 270 nM, RXRa partner concentration 90 nM)
How it was run: as §1

[7] = system: PPARg:RXRa (NR concentration 180 nM, RXRa partner concentration 90 nM)
How it was run: as §1

[8] = system: PPARg:RXRa 270nM:90nM, anti-RXR (NR concentration 270 nM, RXRa partner concentration 90 nM)
How it was run: as §1

[9] = system: PPARg:RXRa 30nM:10nM, anti-RXR (NR concentration 30 nM, RXRa partner concentration 10 nM)
How it was run: as §1

[10] = system: PPARg:RXRa 90nM:30nM, anti-RXR (NR concentration 90 nM, RXRa partner concentration 30 nM)
How it was run: as §1

Sequence	PBM binding z-score [1]	PBM binding z-score [2]	PBM binding z-score [3]	PBM binding z-score [4]	PBM binding z-score [5]	PBM binding z-score [6]	PBM binding z-score [7]	PBM binding z-score [8]	PBM binding z-score [9]	PBM binding z-score [10]
ATCGAGAGGTCGTGAGGTGAGTATACAGAAAGGC	3.73	2.94	0.117	2.25	0.0713	4.03	2.75	2.74	0.76	1.91
CCTTACGGGTCACGAGGTTAAAGCACGACGAGCG	7.54	4.81	0.696	4.3	0.192	6.28	7.86	7.25	3.78	6.28
TCGAGTAGGTTAGTCGGGACATTCAGCCAACATA	2.7e-05	0.0232	-0.222	-0.141	-1.03	0.291	0.156	0.639	0.983	0.955
AGAATGAGGTTATCAAAGATCAGGGAAACGCTTG	1.6	5.08	-0.032	2.44	-0.277	3.13	1.78	1.69	0.863	1.53
AGTGAAAGTTCACTAGGTAACGTAAGATTCAGCT	4.44	5.02	3.08	2.88	0.454	4.5	6.12	6.07	3.52	5.3
CTCGAAAGCTCGGTTGAGGTGAGTATACGGATAA	-0.222	-0.554	-0.444	-0.393	-0.608	-0.294	-0.189	-0.312	-0.328	-0.403
CAAACTAGGTCACGCAAGGTCAAAGTCGAATGAC	7.41	7.71	7.2	7.01	1.72	6.75	10.2	7.79	6.97	8.64
ACTAGTTGGTCAGCTGATGTCACACACAATTCGG	0.0768	-0.317	-0.115	0.235	-0.112	0.0483	0.943	0.0634	0.0518	0.0179
CGTTCAAGGTCAGAGAGGTCAGTGAATGCCGAGT	6.69	5.26	3.71	4.58	0.61	5.27	4.38	4.69	1.58	3.31
TTACCAAGGTGAAAGGTCGTAGATGCACGCCTTG	3.65	3.02	-0.241	2.66	-0.86	5.51	8.66	8.09	7.58	8.56
GCGACTGGGGCAAAGCAGGTTAACATAAGGTTGG	0.921	0.436	-0.346	0.261	-1.01	1.41	1.62	1.19	0.0162	0.614
ACTAGCAGGCCAATGGTCACTCAAGATTAGTCCG	-0.525	-0.42	-0.46	-0.417	-0.678	0.789	2.17	3.26	0.959	2.79
CGTCAAAGTTCACGGTAACGTAACAGAAAGCAGC	7.1	6.15	2.53	4.09	0.842	5.42	6.18	6.59	3.33	5.36
ACTATTAGTAGAGACGAGGGCAACCGATAGGTTG	0.0303	0.0981	0.152	-0.117	0.12	0.455	1	1.21	0.245	0.958
TCTAGTTGGTCACGGAGATCACACACGACGGGTA	0.323	0.174	0.394	0.575	0.153	0.929	1.16	2.06	2.93	2.31
GCTATTAGTTGAAAGGGCAAACGAATGATTCTCG	0.733	0.93	0.494	1.13	-0.0679	2.7	2.92	4.48	2.73	4.34
CCTCGGAGTACAGAAGGTCAGAGCTGTCCGCTTT	1.75	3.22	1.46	1.54	-0.164	2.02	-0.0233	0.921	-0.606	0.4
AGAACGAGGGCAATGAGTTGTTAGCACGGGTGGC	0.161	0.00811	-0.446	-0.26	-1.01	1.23	1.18	0.817	0.096	0.514
ATACCACGGTGATCGTGAGGTCGTTGATACTAAC	1.06	0.834	0.899	0.931	-0.0132	0.958	0.3	0.0838	-0.0631	0.19
TCTATTAGTTTAAGGGCAACCGACGAGTCCGTTT	1.36	1.32	0.766	1.32	0.433	1.33	0.0687	2.32	3.91	3.18
TCAATTAGTTGAAGGGCAACCGACGAGTCCGTTT	0.718	0.5	0.203	0.456	-0.169	0.684	0.142	2.03	3.38	2.61
TAAACAGGGTCAAAGGCCAGAGTACGAATGTCGA	7.35	5.57	0.675	4.69	1.48	6.49	9.15	8.05	6.91	8.47
TTACCAAGGTGCAGGTCGTTGATCCCTCTGTAGA	0.967	1.17	0.154	0.819	-0.626	0.827	-0.238	0.806	0.416	0.733
